A short description of test [1]: qHTS assay to identify small molecule agonists of the sonic hedgehog signaling (Shh) pathway (AID 1259368; calls by dose curve;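 also: NIH/3T3-derived 3T3Gli1-Luc cells carrying a stable Gli1-driven firefly luciferase reporter; series mostly up to about 92 µM; nearly all actives have a fitted effect of over 15% in size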). Put shortly:
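Hedgehog pathway agonism scored by increased firefly luciferase luminescence in 3T3Gli1-Luc cells treated 24 hr at 37 C; detection used a 30 min room-temperature reagent incubation.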
Background: In qHTS, concentration-response curves come from the screen itself.

Test [2] in a line: qHTS assay to identify small molecule antagonists of the sonic hedgehog signaling (Shh) pathway (AID 1259369; calls by dose curve; also: nearly all actives have a fitted effect of over 45% in size; also: potency is read from the fitted curve at half-maximal effect). Put shortly:
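NIH/3T3 stable Gli1-Luc clone, 2,000 cells/well, 4hr settle; cpd + conditioned medium 24hr; Luc reagent 30min RT; luminescence.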

Test [3] addresses Estrogen receptor beta (Homo sapiens) (UniProt Q92731). Kind of test: qHTS assay to identify small molecule agonists of the estrogen receptor beta (ER-beta) signaling pathway (AID 1259377; active = well fitted activation curve with a large enough effect in the signal ratio in the repeat runs, not every such curve was filed as active; the % refers to the signal ratio). Put shortly: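 Beta-lactamase reporter readout: fluorescence of LiveBLAzer B/G FRET substrate after 2 h at room temperature, following 16 h compound treatment of ER-beta-UAS-bla HEK293T cells at 37C in 2% charcoal-stripped FBS medium.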

Test [4] shares this target. Kind of test: qHTS assay to identify small molecule antagonists of the estrogen receptor beta (ER-beta) signaling pathway (AID 1259378; active = well fitted inhibition curve with a large enough effect in the signal ratio in the repeat runs, not every such curve was filed as active; the % refers to the signal ratio). Put shortly:
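ER-beta-UAS-bla HEK293T cells in 2% charcoal-stripped FBS medium treated with compound plus 1nM final 17-beta-estradiol for 16 hr at 37C. Beta-lactamase reporter read by FRET substrate fluorescence after 2 hours at room temperature.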

Test [5] in a line: qHTS assay to identify small molecule agonists of the estrogen receptor beta (ER-beta) signaling pathway - cell viability counter screen (AID 1259380). Also: nearly all actives have a fitted effect of over 30% in size. Also: potency is read from the fitted curve at half-maximal effect. Put shortly:
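Measured: luminescence from CellTiter-Glo after 30 min at room temperature, added to wells already read for the LiveBLAzer FRET reporter (2 hr substrate); ER-beta-UAS-bla HEK293T cells had 16 hr compound treatment at 37C, 5% CO2.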

The nature of test [6]: qHTS assay to identify small molecule antagonists of the estrogen receptor beta (ER-beta) signaling pathway - cell viability counter screen (AID 1259382). Also: series mostly up to about 92 µM; nearly all actives have a fitted effect of over 55% in size. Put shortly: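 Readout: luminescence, CellTiter-Glo, same wells as bla assay. System: ER-beta-UAS-bla GripTite HEK293T, 2% charcoal-stripped FBS. Exposure: compounds plus 1nM 17-beta-estradiol, 16 hr, 37C.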
The target in test [7] is Estrogen receptor (Homo sapiens) (UniProt P03372). Kind of test: qHTS assay to identify small molecule agonists of the estrogen receptor alpha (ER-alpha) signaling pathway in the presence of an antagonist (AID 1259383; calls by dose curve; also: nearly all actives have a fitted effect of over 15% in size; also: potency is read from the fitted curve at half-maximal effect; as to activation: top concentration of the series differs between compounds). Put shortly:
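Quantitative HTS confirmation: compounds titrated at 15 concentrations onto estrogen-deprived VM7Luc4E2 cells carrying a four-ERE luciferase construct, with ICI-182,780 present at 10.0nM final. Signal is luminescence after 22hr exposure.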

Test [8] can be described thus: qHTS assay to identify small molecule agonists or antagonists of the thyroid stimulating hormone receptor (TSHR) signaling pathway - wild type cell line counter screen (AID 1259384; calls by dose curve). Put shortly: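 Wild-type Hek293 cells, 800/well, 18 h at 37C, then compound with Ro20-1724 for 30 min RT. cAMP by HTRF (cAMP-d2/anti-cAMP cryptate), 1 h RT, fluorescence read. 15 concentrations, triplicates.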

The target of test [9] is Thyrotropin receptor (Homo sapiens) (UniProt P16473). Kind of test: qHTS assay to identify small molecule antagonists of the thyroid stimulating hormone receptor (TSHR) signaling pathway (AID 1259385; calls by dose curve; also: nearly all actives have a fitted effect of over 20% in size). Put shortly: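 TSHR-HEK293 cells (800/well) plated 18 h, then compounds with Ro20-1724 and TSH at 1.5 ng/mL final, 30 min at room temperature. cAMP quantified by HTRF (cAMP-d2/anti-cAMP-cryptate, 1 h); 15 concentrations in triplicate.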

Test [10] concerns the target Progesterone receptor (Homo sapiens) (UniProt P06401). The experiment in a line: qHTS assay to identify small molecule antagonists of the progesterone receptor (PR) signaling pathway (AID 1346795; active = well fitted inhibition curve with a large enough effect in the signal ratio in the repeat runs, not every such curve was filed as active; the % refers to the signal ratio; also: potency is read from the fitted curve at half-maximal effect). Put shortly:
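Beta-lactamase reporter, HEK293T PR-UAS-bla line; 2% charcoal-stripped FBS; 6 hr pre-incubation, 37C/5% CO2. Compound + R5020 1 nM final, 16 hr. LiveBLAzer B/G FRET substrate, 2 hr RT; fluorescence intensity read.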

Test [11] can be described thus: qHTS assay to identify small molecule antagonists of the progesterone receptor (PR) signaling pathway - cell viability counter screen (AID 1346798). Also: series mostly up to about 92 µM; nearly all actives have a fitted effect of over 50% in size. Put shortly: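 Luminescence readout (CellTiter-Glo, 30 min, RT) of viability in PR-UAS-bla HEK293T cells exposed to compound and R5020 agonist for 16 hr at 37C, 5% CO2; run in the same wells as the beta-lactamase reporter read.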

The nature of test [12]: qHTS assay to identify small molecule agonists of the progesterone receptor (PR) signaling pathway - cell viability counter screen (AID 1346799; calls by dose curve; also: nearly all actives have a fitted effect of over 45% in size). Put shortly: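 HEK293T PR-UAS-bla, 3,000 cells/well, 2% charcoal-stripped FBS; 6 h settle, compound 16 h at 37C/5% CO2; LiveBLAzer 2 h RT, then CellTiter-Glo 30 min RT, luminescence read.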
A short description of test [13]: qHTS assay to identify small molecule antagonists of the TGF-beta/Smad signaling pathway - cell viability counter screen (AID 1346824). Also: nearly all actives have a fitted effect of over 50% in size. Put shortly: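 SBE-bla HEK 293T cells, incubated overnight, then compound plus 0.25 ng/mL TGF-beta1 (stock added) for 5 hr at 37 C. Viability was read in the same wells by CellTiter-Glo luminescence after 30 min at room temperature.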

Test [14] is described as follows: qHTS assay to identify small molecule agonists of the TGF-beta/Smad signaling pathway - cell viability counter screen (AID 1346829). Also: top concentration of the series differs between compounds; nearly all actives have a fitted effect of over 45% in size. Put shortly:
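HEK 293T SBE-bla line, 5 hr compound exposure at 37 C, multiplexed CellTiter-Glo viability read by luminescence.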

A short description of test [15]: qHTS assay to identify small molecule agonists of the TGF-beta/Smad signaling pathway (AID 1346859; active = well fitted activation curve with a large enough effect in the signal ratio in the repeat runs, not every such curve was filed as active; the % refers to the signal ratio; also: series mostly up to about 77 µM). Put shortly: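 Read-out: fluorescence at 460 and 530 nm (405 nm excitation) after a 2 hr room-temperature incubation with beta-lactamase FRET substrate. SBE-bla HEK 293T cells had been treated with test compounds for 5 hr at 37 C.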
Test [16] concerns the target Thyrotropin-releasing hormone receptor (Homo sapiens) (UniProt P34981). Kind of test: qHTS assay to identify small molecule antagonists of the thyrotropin-releasing hormone receptor (TRHR) signaling pathway (AID 1346877; active = well fitted inhibition curve with a large enough effect in the repeat runs, not every such curve was filed as active; also: series mostly up to about 51 µM). Put shortly:
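Overnight-plated (18 h, 37 °C) HEK293 cells expressing TRHR were dye-loaded 2 h, treated with compound, then stimulated with TRH at 1 nM final. Fluorescence intensity was captured every second for 3 min.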

Test [17] can be described thus: qHTS assay to identify small molecule agonists of the androgen receptor (AR) signaling pathway in the presence of an antagonist - cell viability counter screen (AID 1259379).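 Also: MDA-kb2 human breast cancer cells carrying an MMTV luciferase reporter; series mostly up to about 92 µM; nearly all actives have a fitted effect of over 25% in size.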 Put shortly:
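MDA-kb2 viability measured by CellTiter-Fluor fluorescence in the same wells as the luciferase signal; nilutamide 3.0uM final; 15-point compound titration; 16 hr at 37C.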

A short description of test [18]: qHTS assay to identify small molecule agonists of the estrogen receptor alpha (ER-alpha) signaling pathway in the presence of an antagonist - cell viability counter screen (AID 1259386).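 Also: cells exposed to compounds for 22 h at 37 °C before the viability read; nearly all actives have a fitted effect of over 30% in size.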 Also: potency is read from the fitted curve at half-maximal effect. Put shortly:
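The test measures whether compounds kill ER-alpha reporter cells (VM7Luc4E2) under antagonist co-treatment (ICI-182,780, 10.0nM). Fluorescence from CellTiter-Fluor is read after a 22hr exposure.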

Test [19] deals with Progesterone receptor (Homo sapiens) (UniProt P06401). The experiment in a line: qHTS assay to identify small molecule agonists of the progesterone receptor (PR) signaling pathway (AID 1346784; calls by dose curve; also: nearly all actives have a fitted effect of over 30% in size). Put shortly:
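HEK 293T PR-UAS-bla reporter cells, 2% charcoal-stripped FBS; 6 hr settle at 37C/5% CO2, compound (DMSO) 16 hr, LiveBLAzer B/G FRET substrate 2 hr RT, fluorescence intensity read.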

The structures appear in SMILES notation. Values joined by “and” are separate entries in the source; they are usually repeats but may differ in a detail not shown here. Equal values may be shown once. Results filed as inconclusive are left out. Where a structure was tested more than once in an assay, its records may differ in their call. Active and inactive are the calls of the source. Unless noted, calls follow the shape of the dose curve; as a rule, active = well fitted curve in the direction sought with a large enough effect in the repeat runs; inconclusive = weak or mixed curves; inactive = no such curve, though single readings can be large; an effect the other way counts as inactive or inconclusive.

Consider seven compounds from PubChem BioAssay (Tox21).

Sequence of Thyrotropin receptor (Homo sapiens) (P16473 whole entry, looked up): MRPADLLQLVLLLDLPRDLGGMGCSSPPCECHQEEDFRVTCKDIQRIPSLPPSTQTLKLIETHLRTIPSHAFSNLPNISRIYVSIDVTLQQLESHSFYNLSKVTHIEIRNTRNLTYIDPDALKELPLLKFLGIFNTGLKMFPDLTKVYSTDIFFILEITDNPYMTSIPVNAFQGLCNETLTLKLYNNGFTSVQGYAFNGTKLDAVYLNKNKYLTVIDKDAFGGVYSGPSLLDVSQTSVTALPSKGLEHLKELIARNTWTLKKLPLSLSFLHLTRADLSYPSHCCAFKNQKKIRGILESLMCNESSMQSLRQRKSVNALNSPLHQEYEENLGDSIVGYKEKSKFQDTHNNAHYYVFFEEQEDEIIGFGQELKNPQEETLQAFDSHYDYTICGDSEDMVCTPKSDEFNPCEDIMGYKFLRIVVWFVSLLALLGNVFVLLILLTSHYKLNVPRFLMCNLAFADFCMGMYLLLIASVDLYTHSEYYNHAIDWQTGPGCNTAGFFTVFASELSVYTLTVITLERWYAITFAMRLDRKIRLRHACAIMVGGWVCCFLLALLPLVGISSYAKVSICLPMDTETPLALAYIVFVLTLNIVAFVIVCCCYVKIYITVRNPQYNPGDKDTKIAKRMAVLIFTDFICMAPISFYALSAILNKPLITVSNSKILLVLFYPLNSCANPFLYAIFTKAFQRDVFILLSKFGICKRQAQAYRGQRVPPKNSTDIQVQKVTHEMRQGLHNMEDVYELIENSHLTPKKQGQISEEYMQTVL
Sequence of Estrogen receptor beta (Homo sapiens) (Q92731 whole entry, looked up): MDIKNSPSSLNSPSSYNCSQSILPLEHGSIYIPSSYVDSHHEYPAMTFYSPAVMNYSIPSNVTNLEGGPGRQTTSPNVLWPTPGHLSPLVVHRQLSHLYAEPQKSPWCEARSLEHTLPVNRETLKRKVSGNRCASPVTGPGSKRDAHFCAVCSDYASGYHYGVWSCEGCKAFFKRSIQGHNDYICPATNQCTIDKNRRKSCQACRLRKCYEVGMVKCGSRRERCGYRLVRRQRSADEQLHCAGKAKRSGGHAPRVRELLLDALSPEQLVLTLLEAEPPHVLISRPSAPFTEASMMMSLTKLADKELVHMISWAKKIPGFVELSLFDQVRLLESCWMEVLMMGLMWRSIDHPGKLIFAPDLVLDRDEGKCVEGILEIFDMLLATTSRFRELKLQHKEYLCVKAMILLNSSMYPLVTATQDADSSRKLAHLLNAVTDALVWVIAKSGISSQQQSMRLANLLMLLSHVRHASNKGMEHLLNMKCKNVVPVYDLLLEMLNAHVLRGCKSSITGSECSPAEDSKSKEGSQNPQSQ
Sequence of Thyrotropin-releasing hormone receptor (Homo sapiens) (P34981 whole entry, looked up): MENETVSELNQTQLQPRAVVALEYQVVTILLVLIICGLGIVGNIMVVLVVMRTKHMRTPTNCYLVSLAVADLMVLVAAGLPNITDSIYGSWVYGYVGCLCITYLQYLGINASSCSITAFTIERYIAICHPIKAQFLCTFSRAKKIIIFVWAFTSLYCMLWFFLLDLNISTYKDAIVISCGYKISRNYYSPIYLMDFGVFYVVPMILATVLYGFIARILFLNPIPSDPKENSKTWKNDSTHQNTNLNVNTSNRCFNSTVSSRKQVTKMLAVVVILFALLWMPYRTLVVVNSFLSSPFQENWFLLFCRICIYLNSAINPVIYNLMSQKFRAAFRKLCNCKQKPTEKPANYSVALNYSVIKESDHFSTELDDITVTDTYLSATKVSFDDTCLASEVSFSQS
Sequence of Progesterone receptor (Homo sapiens) (P06401 whole entry, looked up): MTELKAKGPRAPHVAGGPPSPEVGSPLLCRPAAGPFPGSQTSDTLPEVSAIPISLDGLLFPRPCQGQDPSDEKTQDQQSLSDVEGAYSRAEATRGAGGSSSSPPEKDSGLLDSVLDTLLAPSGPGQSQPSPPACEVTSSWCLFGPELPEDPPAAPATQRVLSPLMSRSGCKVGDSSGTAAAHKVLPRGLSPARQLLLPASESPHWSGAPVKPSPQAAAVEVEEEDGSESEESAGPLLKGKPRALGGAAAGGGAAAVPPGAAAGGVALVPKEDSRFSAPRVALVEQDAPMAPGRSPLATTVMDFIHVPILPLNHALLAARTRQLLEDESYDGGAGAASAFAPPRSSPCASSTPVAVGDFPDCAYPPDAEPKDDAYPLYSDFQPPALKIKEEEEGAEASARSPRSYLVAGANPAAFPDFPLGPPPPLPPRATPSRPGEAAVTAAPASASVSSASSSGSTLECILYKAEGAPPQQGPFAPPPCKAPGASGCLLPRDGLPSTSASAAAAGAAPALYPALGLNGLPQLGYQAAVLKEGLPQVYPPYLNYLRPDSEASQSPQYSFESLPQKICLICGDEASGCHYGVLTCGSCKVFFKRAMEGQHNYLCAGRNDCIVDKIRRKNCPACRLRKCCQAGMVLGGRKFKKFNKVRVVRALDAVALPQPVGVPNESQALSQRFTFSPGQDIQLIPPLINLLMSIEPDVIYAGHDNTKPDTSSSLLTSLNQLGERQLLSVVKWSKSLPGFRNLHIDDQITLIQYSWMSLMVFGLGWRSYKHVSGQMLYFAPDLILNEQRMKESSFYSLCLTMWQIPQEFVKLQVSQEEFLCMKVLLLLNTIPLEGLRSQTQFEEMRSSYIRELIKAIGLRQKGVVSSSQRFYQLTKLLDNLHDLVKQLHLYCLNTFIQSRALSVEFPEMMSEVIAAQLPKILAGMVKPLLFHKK
Sequence of Estrogen receptor (Homo sapiens) (P03372 whole entry, looked up): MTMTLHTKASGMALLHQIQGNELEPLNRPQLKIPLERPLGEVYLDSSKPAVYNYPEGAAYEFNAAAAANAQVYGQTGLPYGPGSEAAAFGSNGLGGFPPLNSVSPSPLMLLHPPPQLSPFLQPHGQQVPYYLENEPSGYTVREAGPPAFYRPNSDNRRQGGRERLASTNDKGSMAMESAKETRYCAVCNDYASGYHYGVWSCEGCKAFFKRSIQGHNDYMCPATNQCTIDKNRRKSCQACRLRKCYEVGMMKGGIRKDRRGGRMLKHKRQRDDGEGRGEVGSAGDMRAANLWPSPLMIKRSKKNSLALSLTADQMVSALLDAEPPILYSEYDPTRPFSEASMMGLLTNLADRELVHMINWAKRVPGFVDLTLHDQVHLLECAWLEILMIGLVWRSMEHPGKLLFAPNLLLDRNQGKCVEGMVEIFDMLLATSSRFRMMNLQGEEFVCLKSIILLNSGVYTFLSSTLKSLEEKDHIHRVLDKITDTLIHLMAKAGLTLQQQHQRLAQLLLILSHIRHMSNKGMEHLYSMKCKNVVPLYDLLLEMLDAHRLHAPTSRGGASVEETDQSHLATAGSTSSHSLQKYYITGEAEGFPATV

Turning to `COP(=S)(OC)Oc1ccc([N+](=O)[O-])cc1`, the Potency result in test [1], in test [2], in test [3], in test [4], in test [5] and in test [6] was “inactive” throughout. Also, the Potency entry in test [7], in [11], in test [12], in test [13], in [14] and in [16] was “inactive” each time. Also, the compound was called inactive in test [8], in test [9] and in [15]. Also, in test [10], the Potency result was “inactive and 24.3 µM (active)”.

In the case of `CCCCCCCCCCCOC(=O)c1ccccc1C(=O)OCCCCCCCCCCC`, the Potency result in test [1], in test [2], in test [3], in [17], in test [6] and in test [7] was “inactive” in each case. The Potency result in test [18], in [10], in [11], in [12], in test [13] and in [14] was “inactive” each time. In addition, in [16], the Potency entry was “inactive”. Also, the compound was classed as inactive in test [8], in test [9] and in test [15].

Take `Nc1ccc(-c2ccccc2)cc1`: the Potency result in test [1], in [4], in test [17], in [6], in test [18] and in test [11] was “inactive” throughout. The Potency entry in test [12], in test [13], in test [14] and in test [16] was “inactive” throughout. Also, the Potency in [2] is 17.7 µM (active) and inactive; in test [5], 19.9 µM (active) and inactive; in [7], 8.87 µM (active) and 9.69 µM (active); in test [10], 1.99 µM (active). Further, the compound was called inactive in test [8], in test [9] and in [15].

On to `OCC(O)CO`, for which the Potency result in test [1], in [2], in test [3], in test [17], in test [7] and in [18] was “inactive” throughout. In addition, the Potency result in [19], in [10], in test [11], in [12], in test [13] and in test [14] was “inactive” in each case. Also, in [16], the Potency result was “inactive”. Moreover, the compound was classed as inactive in test [8], in test [9] and in [15].

Regarding `CCC(CC)Nc1c([N+](=O)[O-])cc(C)c(C)c1[N+](=O)[O-]`, the Potency result in test [1], in test [2], in [3], in [17], in test [18] and in [19] was “inactive” throughout. For the same compound, the Potency entry in test [11], in test [12], in test [13], in test [14] and in test [16] was “inactive” in each case. For the same compound, in test [5], the Potency was 61.1 µM (active). For the same compound, the call in test [8], in [9] and in [15] was inactive.

For the compound `O=[N+]([O-])c1cccc2ccccc12`, the Potency entry in [1], in test [2], in test [3], in test [17], in test [6] and in [7] was “inactive” throughout. In addition, the Potency result in [18], in test [10], in [11], in test [12], in test [13] and in test [14] was “inactive” throughout. Moreover, in [16], the Potency result is “inactive”. Further, the compound was called inactive in [8], in test [9] and in test [15].

In the case of `Nc1ccc(-c2ccc(N)c(N)c2)cc1N`, the Potency entry in test [1], in test [3], in test [17], in test [6], in [19] and in [11] was “inactive” in each case. Further, the Potency result in [12], in [13] and in [14] was “inactive” throughout. The Potency is 13.6 µM (active) in test [2]; 54.3 µM (active) in test [18]; 48.4 µM (active) and 24.3 µM (active) in test [10]. Also, the result in test [8] and in [15] was inactive.
